In the supplement of paper PMC6555819:

Key:
Test in all cases: PBM binding z-score (relative to random genomic background probes); higher = stronger binding; sequences stand for … in GC…GCGATTGACAGCGTAGAATGAAGG
[1] = tested on: RARb homodimer (NR concentration 270 nM)
How it was run: (§1)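 Ligand-free nuclear receptor dimers were bound for 1 h to custom Agilent 4×180K protein-binding microarrays. Detection used antibodies against each partner (one per run). Binding z-scores rest on regression-normalized fluorescence, with random background probes as the reference.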

[2] = tested on: RARg:RXRa (NR concentration 270 nM, RXRa partner concentration 90 nM)
How it was run: as §1

[3] = tested on: RARg homodimer (NR concentration 270 nM)
How it was run: as §1

[4] = tested on: RXRa DBDmut IVT, anti-RXR (DBD mutation: RXRa K156A/R161A, NR concentration 90 nM)
How it was run: as §1

[5] = tested on: RXRa homodimer (NR concentration 180 nM)
How it was run: as §1

[6] = tested on: THRa:RXRa (NR concentration 90 nM, RXRa partner concentration 90 nM)
How it was run: as §1

[7] = tested on: THRa homodimer (NR concentration 90 nM)
How it was run: as §1

[8] = tested on: VDR homodimer (NR concentration 270 nM)
How it was run: as §1

Sequence	PBM binding z-score [1]	PBM binding z-score [2]	PBM binding z-score [3]	PBM binding z-score [4]	PBM binding z-score [5]	PBM binding z-score [6]	PBM binding z-score [7]	PBM binding z-score [8]
AATACAGGGTCACTAGGCCTGAGTAGGTACGAAT	3.04	4.82	4.35	2.53	5.28	3.13	0.975	1.81
GCTACAGGGTCAAGGCCAGAGTACGCGTATTGAT	3.58	5.38	5.17	3	5.92	3.42	1.38	2.4
TCTATTAGTTGAAGGGCAACAGACGAGTCCGTTT	1.14	0.634	0.745	1.68	0.567	0.209	0.0682	1.55
ATACCAAGGTGATCGTGAGGTCGTTGATACTAAC	1.73	2.06	1.03	0.728	1.38	3.4	2.63	2.83
TTACCAAGGTGAGCTGAGGTCGTCGATCCAACTC	1.49	1.37	1.36	-0.22	1.75	4.74	2.4	1.02
AGAATGAGGTTATTAAGATCTGGGAATTGCGGTC	0.732	1.04	0.692	2.16	1.77	1.99	0.599	0.954
TCGTATAGGTAATACAGGTGAAAGTCGGCATCTA	0.603	0.62	0.295	1.08	0.949	1.15	0.259	0.57
